Reference: PubChem BioAssay (NCI)
Several values for one entry are separate records, joined by “and”; a condition that tells them apart may be missing. Identical values can stand only once. The panel holds about 83,000 compounds, 20% with a hit somewhere; the sample as a whole holds those more often.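 Plates (96-well) were seeded with cells, treated with compound at one concentration, and incubated for 48 hours before percent growth was determined.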 Activity calls are given as the source filed them. The calls were made as follows: active = growth percent below 10; inactive = the rest.

The compounds below were run on UO-31 renal (assay: NCI-60 one-dose screen, 48 h (100 = growth as untreated, 0 = no growth, -100 = all killed)). Settings: 10 µM unless noted.
For `COc1ccc(-c2nc3ccccc3n2CC(=O)N=Nc2c(O)[nH]c3ccc(OC)cc23)cc1`, the growth was 68.5% (inactive).
For `COc1cc(NC(=O)C(C)C)ccc1C(=O)NC(=S)Nc1ccc(S(N)(=O)=O)cc1`, the growth was 89.7% (inactive).
In the case of `COc1cc(C2CC(c3cc(OC)c(OC)c(OC)c3)=Nc3c(N)nc(N)nc3N2)ccc1Oc1nc(Nc2ccc(F)cc2)nc(N(C)C)n1` (centres undefined), the growth is reported as 40.3% (inactive).
With `COc1ccc(C2=NN(C(=O)[C@H]3[C@@H](c4ccco4)c4sc(=O)[nH]c4S[C@@H]3C)C(c3ccc4ccccc4c3)C2)cc1` (some centres undefined) the growth was 19.5% (inactive).
`O=C(CSc1nc2c(c(=O)[nH]1)CCCC2)Nc1ccccc1C(=O)O` was tested, and the growth was 82.3% (inactive).
In the case of `O=C1c2cccc3c(N4CCN(c5ccccc5)CC4)ccc(c23)C(=O)N1c1cccc(-c2nn(-c3ccccc3)cc2-c2nc3ccccc3s2)c1`, the growth is reported as 68.1% (inactive).
`N#CCc1nnc(NC(=O)c2ccc(-n3c(=O)[nH]c4ccccc4c3=O)cc2)s1` was tested, and the growth was 66.7% (inactive).
`CCOC(=O)/C(F)=C/C1CC1C(c1ccccc1)c1ccccc1` (centres undefined) was tested, and the growth was 70.2% (inactive).
In the case of `Cc1ccc(S(=O)(=O)N(CCn2ccnc2[N+](=O)[O-])CCn2ccnc2[N+](=O)[O-])cc1`, the growth is reported as 76.4% (inactive).
In the case of `CC(C)(C)C(=O)c1c2c(c3ccc4c5ccccc5ccc4n13)C(=O)c1ccccc1C2=O`, the growth is reported as 67.9% (inactive).
In the case of `O=C(N=Nc1c(O)[nH]c2ccc(Cl)cc12)c1ccc2nc(-c3ccc(Cl)cc3)[nH]c2c1`, the growth is reported as 87.3% (inactive).
`COc1ccc(NC(=O)Cn2c(/C=C/c3cccc(OC)c3)nc3ccccc3c2=O)cc1` was tested, and the growth was -74.3% (active).
For `Cc1cccc(/C=C/c2ccc(NC(=S)NCCCCN(C)C)cc2)c1`, the growth was -93.2% (active).
In the case of `Cc1ccc(C(=O)C[n+]2cccc3c4ccccc4ccc32)cc1`, the growth is reported as 29.7% (inactive).
In the case of `c1ccc(CSc2nnc(-c3ccc4nc(-c5ccccc5)[nH]c4c3)o2)cc1`, the growth is reported as 40.6% (inactive).
With `O=C(Nc1ccc(-c2ccc3c(c2)NC(=O)/C3=C\c2ccc[nH]2)cc1)Nc1cccc(Cl)c1` the growth was 10.5% (inactive).
With `N#Cc1c(-c2ccc(F)cc2)nc(SCc2ccc(F)cc2)nc1N1CCNCC1` the growth was 8.26% (active).
With `Cc1cc(C2(c3cc(C)c(OCC(O)CNc4c(C)n(C)n(-c5ccccc5)c4=O)cc3C(C)C)OC(=O)c3ccccc32)c(C(C)C)cc1OCC(O)CNc1c(C)n(C)n(-c2ccccc2)c1=O` (centres undefined) the growth was 19.1% (inactive).
With `O=CNc1cccc(-n2cnc3cc(-c4ccc(O)cc4)ccc32)c1` the growth was 10.3% (inactive).
With `COc1ccc(S(=O)(=O)Nc2ccc(-c3ccc4c(c3)NC(=O)/C4=C\c3ccc[nH]3)cc2)cc1OC` the growth was 54.7% (inactive).
`CC(=O)Nc1cccc(-n2c(COc3ccc(Br)cc3)nc3ccccc32)c1` was tested, and the growth was 69.3% (inactive) and 86.1% (inactive).
With `CCCCNC(=S)Nc1ccc(OCc2nc3ccc(Cl)cc3[nH]2)cc1` the growth was 5.99% (active).
With `COc1ccc(OC)c(Cn2cc(C#N)c(N)c2C(=O)c2ccc(Br)cc2)c1` the growth was 34.6% (inactive).
In the case of `NCCCCn1c(SCCc2c[nH]c3ccccc23)nnc1-c1ccc2ccccc2n1`, the growth is reported as 26.4% (inactive).
`COc1cc(CNC(=O)C[C@H](C)CCC=C(C)C)ccc1OCc1cn(-c2ccccc2Cl)nn1` was tested, and the growth was 30.3% (inactive).
`NS(=O)(=O)c1ccc(N2N=C(c3ccc(NC(=O)Nc4ccccc4)cc3)CC2c2ccc(Br)cc2)cc1` (centres undefined) was tested, and the growth was -97.2% (active).
For `COc1ccc(NC(=O)CSc2nnc(-c3ccc(-c4nc5ccc(Cl)cc5[nH]4)cc3)o2)cc1`, the growth was 71.4% (inactive).
In the case of `CC1=C(C(=O)OCc2ccccc2)C(c2ccc(N(C)C)cc2)n2c(nc3ccccc32)N1` (centres undefined), the growth is reported as 61.1% (inactive).
For `NS(=O)(=O)c1ccc(Nc2nc(N/N=C/c3cc(Br)c(O)c(Br)c3)nc(Nc3ccccc3)n2)cc1`, the growth was 85.3% (inactive).
`COc1cccc(NC(=O)c2ccc(NC(=O)CCl)s2)c1` was tested, and the growth was 62.1% (inactive).
For `Cc1oc(-c2ccccc2)nc1CN[C@@H]1C[C@@H]2C[C@H]([C@H]1C)C2(C)C`, the growth was 23.9% (inactive).
With `C=CC(=O)Nc1ccc(C(=O)/C=C/c2ccc(N(C)C)cc2)c(O)c1` the growth was 1.04% (active).
`COc1cc(/C=C/C(=O)c2cnn(-c3cc(=O)[nH]c4ccc(Cl)cc34)c2C)cc(OC)c1OC` was tested, and the growth was -72.6% (active).
With `COc1cc(C=O)ccc1Oc1nc(Nc2ccc(F)cc2)nc(N(C)C)n1` the growth was 67.6% (inactive) and 48.7% (inactive).
